Test results as given in the supplement of paper PMC8728848.
This is one part of a sample in which the strongest signals are shown more often than they occur.

Columns and labels:
Experiment in all cases: glycan array binding signal (z-score within array); higher = stronger binding
Conditions in all cases: glycan notation: IUPAC condensed, linker removed
[1] = target: Fuc(a1-2)Gal(b1-3)GalNAc(b1-4)[Neu5Ac(a2-3)]Gal(b1-4)Glc
Method in brief: (§1)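 The binding signal is a Z-score computed within each array. Data were drawn from 3228 arrays in the Consortium for Functional Glycomics database, restricted to those with a known protein sequence. Scores were averaged over arrays of the same protein sequence at different concentrations or buffers, and over linkers, and negative values can be taken as non-binding.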

Fuc(a1-2)Gal(b1-3)GlcNAc = target: Fuc(a1-2)Gal(b1-3)GlcNAc
Method in brief: as §1

Fuc(a1-2)Gal(b1-4)Glc = target: Fuc(a1-2)Gal(b1-4)Glc
Method in brief: as §1

[2] = target: Fuc(a1-2)Gal(b1-4)GlcNAc6S
Method in brief: as §1

[3] = target: Fuc(a1-2)Gal(b1-4)[Fuc(a1-3)]GlcNAc(b1-2)Man(a1-3)[Fuc(a1-2)Gal(b1-4)[Fuc(a1-3)]GlcNAc(b1-2)Man(a1-6)]Man(b1-4)GlcNAc(b1-4)[Fuc(a1-6)]GlcNAc
Method in brief: as §1

[4] = target: Fuc(a1-2)[Gal(a1-3)]Gal(b1-3)GlcNAc
Method in brief: as §1

[5] = target: Fuc(a1-2)[Gal(a1-3)]Gal(b1-3)GlcNAc(b1-2)Man(a1-3)[Fuc(a1-2)[Gal(a1-3)]Gal(b1-3)GlcNAc(b1-2)Man(a1-6)]Man(b1-4)GlcNAc(b1-4)GlcNAc
Method in brief: as §1

[6] = target: Fuc(a1-2)[Gal(a1-3)]Gal(b1-4)Glc
Method in brief: as §1

[7] = target: Fuc(a1-2)[Gal(a1-3)]Gal(b1-4)GlcNAc
Method in brief: as §1

[8] = target: Fuc(a1-2)[Gal(a1-3)]Gal(b1-4)GlcNAc(b1-2)Man
Method in brief: as §1

[9] = target: Fuc(a1-2)[Gal(a1-3)]Gal(b1-4)GlcNAc(b1-2)Man(a1-3)[Fuc(a1-2)[Gal(a1-3)]Gal(b1-4)GlcNAc(b1-2)Man(a1-6)]Man(b1-4)GlcNAc(b1-4)[Fuc(a1-6)]GlcNAc
Method in brief: as §1

[10] = target: Fuc(a1-2)[Gal(a1-3)]Gal(b1-4)GlcNAc(b1-6)GalNAc
Method in brief: as §1

[11] = target: Fuc(a1-2)[GalNAc(a1-3)]Gal(b1-3)GlcNAc
Method in brief: as §1

[12] = target: Fuc(a1-2)[GalNAc(a1-3)]Gal(b1-4)GlcNAc(b1-2)Man
Method in brief: as §1

[13] = target: Fuc(a1-2)[GalNAc(a1-4)]Gal(b1-4)GlcNAc
Method in brief: as §1

[14] = target: Fuc(a1-3)[Gal(b1-4)]GlcNAc(b1-6)[Gal(b1-3)GlcNAc(b1-3)]Gal(b1-4)Glc
Method in brief: as §1

[15] = target: Fuc(a1-3)[Gal3S(b1-4)]GlcNAc
Method in brief: as §1

[16] = target: Gal(a1-3)Gal(b1-3)[Fuc(a1-4)]GlcNAc(b1-2)Man(a1-3)[Gal(a1-3)Gal(b1-3)[Fuc(a1-4)]GlcNAc(b1-2)Man(a1-6)]Man(b1-4)GlcNAc(b1-4)GlcNAc
Method in brief: as §1

[17] = target: Gal(a1-3)Gal(b1-4)GlcNAc(b1-2)Man
Method in brief: as §1

Gal(a1-3)GalNAc = target: Gal(a1-3)GalNAc
Method in brief: as §1

[18] = target: Gal(a1-4)Gal(b1-3)GlcNAc(b1-2)Man(a1-3)[Gal(a1-4)Gal(b1-3)GlcNAc(b1-2)Man(a1-6)]Man(b1-4)GlcNAc(b1-4)GlcNAc
Method in brief: as §1

Gal(b1-2)Gal = target: Gal(b1-2)Gal
Method in brief: as §1

[19] = target: Gal(b1-3)GlcNAc(b1-3)Gal(b1-4)[Fuc(a1-3)]GlcNAc
Method in brief: as §1

[20] = target: Gal(b1-3)[Fuc(a1-4)]GlcNAc(b1-6)GalNAc
Method in brief: as §1

[21] = target: Gal(b1-4)GlcNAc(b1-2)Man(a1-3)[Gal(b1-4)GlcNAc(b1-2)Man(a1-6)][GlcNAc(b1-4)]Man(b1-4)GlcNAc(b1-4)[Fuc(a1-6)]GlcNAc
Method in brief: as §1

[22] = target: Gal(b1-4)GlcNAc(b1-2)Man(a1-6)[GlcNAc(b1-2)Man(a1-3)]Man(b1-4)GlcNAc(b1-4)GlcNAc
Method in brief: as §1

[23] = target: Gal(b1-4)GlcNAc(b1-3)Gal(b1-4)GlcNAc(b1-3)Gal(b1-4)GlcNAc
Method in brief: as §1

B1: Gal 8 (Mus musculus), Q9JL15 (protein)
chain: MGGSHHHHHHGMASMLSLNNLQNIIYNPIIPYVGTITEQLKPGSLIVIRGHVPKDSERFQVDFQLGNSLKPRADVAFHFNPRFKRSSCIVCNTLTQEKWGWEEITYDMPFRKEKSFEIVFMVLKNKFQVAVNGRHVLLYAHRISPEQIDTVGIYGKVNIHSIGFRFSSASALPHTLGDLQSMETSALGLTQINRENIQKPGKLQLSLPFEARLNASMGPGRTVVIKGEVNTNARSFNVDLVAGKTRDIALHLNPRLNVKAFVRNSFLQDAWGEEERNITCFPFSSGMYFEMIIYCDVREFKVAINGVHSLEYKHRFKDLSSIDTLSVDGDIRLLDVRSW
Q: How did the “glycan array binding signal (z-score)” value [1] turn out when B1 was run?
A: -0.259

Q: And the “glycan array binding signal (z-score)” value (Fuc(a1-2)Gal(b1-3)GlcNAc)?
A: 0.14

Q: And the “glycan array binding signal (z-score)” value (Fuc(a1-2)Gal(b1-4)Glc)?
A: 0.021

Q: And the “glycan array binding signal (z-score)” value [2]?
A: -0.038

Q: And the “glycan array binding signal (z-score)” value [3]?
A: -0.529

Q: And the “glycan array binding signal (z-score)” value [4]?
A: 3.88

Q: What about the “glycan array binding signal (z-score)” value [5] of the same binder?
A: 3.71

Q: What about the “glycan array binding signal (z-score)” value [6] of the same binder?
A: 2.26

Q: And the “glycan array binding signal (z-score)” value [7]?
A: 3.76

Q: What about the “glycan array binding signal (z-score)” value [8] of the same binder?
A: 2.84

Q: What about the “glycan array binding signal (z-score)” value [9] of the same binder?
A: 3.64

Q: And the “glycan array binding signal (z-score)” value [10]?
A: -0.535

Q: What about the “glycan array binding signal (z-score)” value [11] of the same binder?
A: 1

Q: And the “glycan array binding signal (z-score)” value [12]?
A: 3.48

Q: And the “glycan array binding signal (z-score)” value [13]?
A: -0.537

Q: What about the “glycan array binding signal (z-score)” value [14] of the same binder?
A: 0.008

Q: And the “glycan array binding signal (z-score)” value [15]?
A: -0.521

Q: What about the “glycan array binding signal (z-score)” value [16] of the same binder?
A: -0.204

Q: What about the “glycan array binding signal (z-score)” value [17] of the same binder?
A: 0.378

Q: What about the “glycan array binding signal (z-score)” value (Gal(a1-3)GalNAc) of the same binder?
A: -0.533

Q: What about the “glycan array binding signal (z-score)” value [18] of the same binder?
A: -0.534

Q: And the “glycan array binding signal (z-score)” value (Gal(b1-2)Gal)?
A: -0.521

Q: What about the “glycan array binding signal (z-score)” value [19] of the same binder?
A: 0.099

Q: And the “glycan array binding signal (z-score)” value [20]?
A: -0.515

Q: What about the “glycan array binding signal (z-score)” value [21] of the same binder?
A: -0.123

Q: And the “glycan array binding signal (z-score)” value [22]?
A: -0.108

Q: And the “glycan array binding signal (z-score)” value [23]?
A: 0.937
